In PubChem BioAssay (NCATS):
Records with an inconclusive call do not appear. Values without a mark were called inactive. Active and inactive are the calls of the source. The call rests on the fitted dose curve; in most records, active means well fitted cell-killing curve with a large enough effect; inconclusive means small, poorly fitted or top-dose-only effect; inactive means no such curve, though single readings can be large or run the other way.
Potency means the concentration at half of the fitted maximal effect.

Test: qHTS of pediatric cancer cell lines to identify multiple opportunities for drug repurposing: Primary screen for OHS-50 cells (AID 1347103); further: nearly all actives have a fitted effect of over 40% in size
Settings: OHS-50 osteosarcoma viability, CellTiter-Glo luminescence, 48 h; series mostly up to 57.3 µM; activity change, negative = cytotoxic: at the top concentration
Excerpt: Drug repurposing or repositioning has been offered as a strategy for drug development in oncology programs. This approach has special potential for childhood cancers and other rare or orphan diseases, where the expected return on new drug development has been a disincentive to pharmaceuticals.
In this project we exploit the poly-pharmacology of drugs to discover new indications via phenotypic screening of a panel of 19 well-characterized cell lines derived from solid tumors seen in children and adolescents. The goal is to identify approved drugs with previously unrecognized anticancer properties that has the potential to reveal new mechanisms and biological processes involved in carcinogenesis or drug resistance. We employed a titration-based paradigm (quantitative high-throughput screening or qHTS), where all compounds were tested at multiple concentrations for their effect on cell viability. Concentration-response curves (CRCs) were derived directly from the primary screen, and both potency and efficacy values were used to identify compounds with robust bioactivity profiles. We screened the NIH Chemical Genomics Center (NCGC) Pharmaceutical Collection (NPC) and Mechanism Interrogation Plate (MIPE) small molecule collections of approved and investigational compounds against these cell lines; and measured metabolically active cells after 48 hours of compound treatment as a proxy for cell viability.
Assay Submitter: Nathalia J. Martinez, National Center for Advancing Translational Sciences, National Institutes of Health, Rockville, MD, USA; email: natalia.martinez@nih.gov
[1] Shen, M et al. Quantitative high-throughput phenotypic screening of pediatric cancer cell lines identifies multiple opportunities for drug repurposing. Oncotarget 2017 Dec 19;9(4):4758-4772. PMID 29435139.
The cells were obtained from University of North Carolina (UNC), Pediatric Preclinical Testing Program (PPT), and Coriell Institute (CI).
qHTS cell viability assay:
Cells were assayed in growth media at a density of 500-1,000 cells/well. Five microliters of cells were dispensed into 1,536-well, white, solid-bottom, TC-treated plates (Greiner Bio One) using a multidrop dispenser and incubated at 37 degrees C, 5% CO2, under a humidified atmosphere for 5 hours. Twenty-three nanoliters of compounds and controls (neutral control DMSO or positive control bortezomib at final concentration of 2.3 µM) were subsequently transferred by Kalypsys pintool. For primary screens, the MIPE collection was tested at 11-point dilutions (final concentrations range from 0.78 nM to 46 µM) and the NPC collection at 8-point dilutions (final concentrations range from 0.59 nM to 46 µM). Compounds tested in follow-up screens were assayed at 11-point dilutions. Cells were incubated for 48 hours, followed by addition of 3 µL of CellTiter-Glo (Promega). After a 15 min incubation at room temperature, samples were analyzed for luminescence intensity using a ViewLux High-throughput CCD imager equipped with clear filters.
With Cc1cc(-c2ncc(CC(=O)Nc3ccc(-c4cnccn4)cn3)cc2C)ccn1 the Potency was 5.44 µM (active). With COc1cc2nccc(Oc3ccc(NC(=O)Nc4cc(C)on4)c(Cl)c3)c2cc1OC the Potency was 19.3 µM (active). With COc1cccc(OC)c1-c1cc(C(=O)NC2(C(=O)O)C3CC4CC(C3)CC2C4)nn1-c1ccnc2cc(Cl)ccc12 (stereo not given) the “activity change, negative = cytotoxic” value was 16.6%. With Cc1ccc(NC(=O)c2ccc(CN3CCN(C)CC3)cc2)cc1Nc1nc(-c2cccnc2)cs1 the Potency was 21.7 µM (active). With C[C@H]1COC2=C1C(=O)C(=O)c1c2ccc2c1CCCC2(C)C the “activity change, negative = cytotoxic” value was 7.79%. For CC1(C)CC(=O)c2c(C(F)(F)F)nn(-c3ccc(C(N)=O)c(NC4CCC(O)CC4)c3)c2C1 (stereo not given), the Potency was 0.306 µM (active). For CN1CCc2c(n(Cc3ccc(C(=O)NO)cc3)c3ccccc23)C1, the Potency was 21.7 µM (active). For C=C1[C@H](n2cnc3c(=O)[nH]c(N)nc32)C[C@H](O)[C@H]1CO, the Potency was 8.63 µM (active). In the case of CCOC(=O)N1CCN([N+]([O-])=NOc2cc(ON=[N+]([O-])N3CCN(C(=O)OCC)CC3)c([N+](=O)[O-])cc2[N+](=O)[O-])CC1, the “activity change, negative = cytotoxic” value is reported as 20.2%. In the case of N#CC(c1ccc(Cl)cc1)c1c(Cl)cc(-n2ncc(=O)[nH]c2=O)cc1Cl (stereo not given), the Potency is reported as 15.3 µM (active). With CNC(=O)c1cc(Oc2ccc(NC(=O)Nc3ccc(Cl)c(C(F)(F)F)c3)c(F)c2)ccn1 the Potency was 10.9 µM (active). In the case of CC(=O)NCCC(=O)N[C@@H](CCC(N)=O)C(=O)N[C@@H](CO)C(=O)N[C@@H](CCC(N)=O)C(=O)N[C@@H](CCC(N)=O)C(=O)N[C@H](C(=O)N[C@@H](Cc1ccccc1)C(=O)N[C@]1(C)CCCCCCC=CCCC[C@@](C)(C(=O)N[C@@H](CCC(N)=O)C(=O)N[C@@H](CC(N)=O)C(N)=O)NC(=O)[C@H](CC(C)C)NC(=O)[C@H](CC(C)C)NC(=O)[C@@H](CCCNC(=N)N)NC(=O)[C@H](Cc2c[nH]c3ccccc23)NC(=O)[C@H](CC(C)C)NC(=O)[C@H](CC(N)=O)NC1=O)[C@H](C)O, the “activity change, negative = cytotoxic” value is reported as 46.2%. With Nc1ncnc2c1c(-c1cccc(OCc3ccccc3)c1)cn2C1CC(CN2CCC2)C1 (stereo not given) the Potency was 0.968 µM (active). With CNC(=O)c1c(-c2ccc(F)cc2)oc2cc(N(CCO)S(C)(=O)=O)c(C3CC3)cc12 the Potency was 27.3 µM (active). In the case of C[C@@H](O[C@H]1OCCN(Cc2n[nH]c(=O)[nH]2)[C@@H]1c1ccc(F)cc1)c1cc(C(F)(F)F)cc(C(F)(F)F)c1, the Potency is reported as 30.6 µM (active). In the case of c1cc(OCCN2CCCCC2)cc(-c2n[nH]c3ccc(-c4ncn[nH]4)cc23)c1, the Potency is reported as 6.85 µM (active). For C[C@@]1(c2cc(-c3cncnc3)c(F)cc2F)CCSC(N)=N1, the Potency was 2.73 µM (active). In the case of CN(C)CCN(C)C(=O)c1ccc(NC(=O)Nc2ccc(-c3nc(N4CCOCC4)c4ccn(CC(F)(F)F)c4n3)cc2)cc1, the Potency is reported as 0.0432 µM (active). With COc1cc(Cl)cn2c(-c3cccc(NC4CNC4)n3)cnc12 the Potency was 12.2 µM (active). For CCCCOCCOc1nc(-c2ccc(C(=O)O)c(F)c2)sc1C, the Potency was 0.485 µM (active). With CC(C)Oc1cc(Nc2nc(N[C@@H](C)c3ccc(F)cn3)ncc2Cl)[nH]n1 the Potency was 21.7 µM (active). With CC(C)CNc1ccnc(NCc2csc(-c3ccccc3)n2)n1 the Potency was 6.11 µM (active). With COc1nc(C)cnc1NS(=O)(=O)c1cccnc1-c1ccc(-c2nnco2)cc1 the “activity change, negative = cytotoxic” value was 18.3%. With Cc1nc(NC(=O)N2CCC[C@@H]2C(N)=O)sc1-c1csc(C(C)(C)C)n1 the Potency was 1.72 µM (active). In the case of CCn1c(-c2nonc2N)nc2cncc(CNC3CCNCC3)c21, the “activity change, negative = cytotoxic” value is reported as 12.2%. With CCCCCCCCCCCCCC(=O)N[C@H](CO)[C@H](O)c1ccc([N+](=O)[O-])cc1 the “activity change, negative = cytotoxic” value was -24.7%. In the case of O=C(CO)N1CCC(c2[nH]nc(-c3ccc(Cl)cc3)c2-c2ccncn2)CC1, the “activity change, negative = cytotoxic” value is reported as -17.7%. For CC(C)n1c(C=C[C@H](O)C[C@H](O)CC(=O)O)c(-c2ccc(F)cc2)c2ccccc21, the Potency was 4.32 µM (active). For C[C@@H]1[C@H](O)[C@@H](C)C=CC=CC=CC=CC=CC=CC=C[C@H](O[C@@H]2O[C@H](C)[C@H](O)[C@H](N)[C@@H]2O)C[C@@H]2O[C@](O)(C[C@@H](O)C[C@@H](O)[C@H](O)CC[C@@H](O)C[C@@H](O)CC(=O)O[C@H]1C)C[C@H](O)[C@@H]2C(=O)O, the “activity change, negative = cytotoxic” value was 36.2%. In the case of O=C1CN2Cc3c(ccc(Cl)c3Cl)N=C2N1, the Potency is reported as 21.7 µM (active). With CN(C(Cc1ccc(OS(=O)(=O)c2cccc3cnccc23)cc1)C(=O)N1CCN(c2ccccc2)CC1)S(=O)(=O)c1cccc2cnccc12 (stereo not given) the Potency was 13.7 µM (active). In the case of CN1C(=O)C(Cc2c[nH]c3ccccc23)NC1=S (stereo not given), the “activity change, negative = cytotoxic” value is reported as 12.7%. For Nc1ncnc2c1ncn2[C@@H]1O[C@H](CO)[C@@H](O)[C@@H]1O, the Potency was 3.85 µM (active). With CC[C@H](C)n1cc(C)c2c(C(=O)NCc3c(C)cc(C)[nH]c3=O)cc(-c3ccc(N4CCNCC4)nc3)cc21 the Potency was 24.3 µM (active). In the case of CN1CCN(c2cccc(Nc3nc4c(-c5ccc(S(C)(=O)=O)cc5)cccn4n3)c2)CC1, the Potency is reported as 7.69 µM (active). With COc1ccc2ccc(=O)oc2c1CC=C(C)C the Potency was 24.3 µM (active). For CCOC(=O)[C@H](CCc1ccccc1)N[C@@H](C)C(=O)N1CCCC1C(=O)O (stereo not given in full), the “activity change, negative = cytotoxic” value was 5.36%. With CC[C@H](C=C[C@@H](C)[C@H]1CC[C@H]2[C@@H]3CC=C4C[C@@H](O)CC[C@]4(C)[C@@H]3CC[C@]12C)C(C)C the “activity change, negative = cytotoxic” value was -9.86% [at 19.7 µM]. With CS(=O)(=O)c1ccc(C2=C(c3ccccc3)C(=O)OC2)cc1 the “activity change, negative = cytotoxic” value was 21.7%. With C=C[C@@H]1CN2CCC1C[C@@H]2C(O)c1ccnc2ccc(OC)cc12 (stereo not given in full) the “activity change, negative = cytotoxic” value was -1.22%.
